# Only some compounds are listed: those with a hit (about 19% of all), similar ones and a draw of the others.
# Pf growth 48h: inhibits P. falciparum growth in the first generation, 48 h; AID 504832; P. falciparum luciferase growth in erythrocytes, 48 h; hit rate 5.9% among 310,000; Potency, µM (highest dose often 28.7 µM), inactives show top-dose activity change, negative = inhibition, hits mostly inhibitors; further: potency means the concentration at half of the fitted maximal effect; on the % scale 0 is the no-effect control and ±100 the full control effect
#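 In quantitative HTS format, infected erythrocytes bearing luciferase-reporter parasites were treated for a single generation at 37 C. Luminescence after adding detection reagent served as the growth measure.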
# AMA1-RON2 inh: inhibitors of Plasmodium falciparum AMA1-RON2 interaction | AlphaScreen AMA1-biotinylated RON2 peptide binding | Potency, µM (highest dose often 58.2 µM), without a hit: top-dose activity change, negative = inhibition, actives largely listed as inhibitors | hit rate 0.2% among 360,000;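 further: potency means the concentration at half of the fitted maximal effect; 0% = vehicle wells and -100% = peptide control; nearly all actives have a fitted effect of over 45% in size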
#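 AMA1 (3D7) with his tag at 25 nM final met compounds first, then biotinylated RON2 peptide at 25 nM; detection used donor plus acceptor beads, 10 µg/mL apiece, read by AlphaScreen after 30 min at room temperature.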
# Pf growth 96h: P. falciparum growth inhibition at 96 hours | Potency, µM (titrated, usually from 28.7 µM), for the others: at the top dose activity change, negative = inhibition, usual class: inhibitors | AID 504834 | hit rate 6.9% among 320,000 | P. falciparum luciferase reporter growth, 96 h; further: potency means the concentration at half of the fitted maximal effect; on the % scale 0 is the no-effect control and ±100 the full control effect
#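 Cell-based qHTS: luciferase-tagged P. falciparum in erythrocytes (2% hematocrit, 0.05% parasitemia final) incubated with compounds for 96 hours, 37 C, 5% CO2; luciferase detection reagent then added and luminescence measured.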
# Cycloheximide cs: affects cycloheximide protein synthesis inhibition readout, counter-screen | cell reporter, cycloheximide protein synthesis inhibition counterscreen | hit rate 12% among 300,000 | max response, % | AID 2314; in the data active means max response mostly above about 13%, no sharp cut-off; inactive means mostly below about 14%; further: read at 38.3 µM for the half of the compounds with a filed dose; 0% is about no effect
# Shiga toxin inh: Shiga toxin inhibition. Vero cells, Shiga toxin protein synthesis inhibition reporter. hit rate 9.2% among 290,000. inhibition, % at 38.7 µM. AID 2315; in the data active means inhibition mostly above about 28%, no sharp cut-off; inactive means mostly below about 43%; further: 0% is about no effect
# SARS PLpro yeast: SARS-CoV PLP inhibition in yeast; hit rate 0.19% among 330,000; Potency, µM (doses to about 32.9 µM), for the others: at the highest dose activity, positive = growth rescue, actives largely listed as activators; S. cerevisiae expressing SARS-CoV PLpro, growth rescue; calls by dose curve; further: potency means the concentration at half of the fitted maximal effect; 0% is about no effect; nearly all actives have a fitted effect of over 55% in size
# Active calls of the source: *; i = inactive; ? = inconclusive; . = no result shown; [ ] = another dose, or the depositor's remark. Unless noted, the call rests on the fitted dose curve; in most records, active means well fitted curve in the direction sought with a large enough effect; inconclusive means small, poorly fitted or top-dose-only effect, or another doubt; inactive means no such curve, though single readings can be large; an effect the other way counts as inactive or inconclusive.
SMILES,Pf growth 48h,AMA1-RON2 inh,Pf growth 96h,Cycloheximide cs,Shiga toxin inh,SARS PLpro yeast
CN(C)N1C(N)=C(C#N)C(c2ccsc2)C2=C1CCCC2=O (stereo not drawn),?,9%,9.3µM*,-5,-3,-17%
COc1ccc(N=C2SC(CC(=O)Nc3ccccc3F)C(=O)N2Cc2ccco2)cc1 (stereo not drawn),?,-7%,?,21*,20,1%
CCOC(=O)c1c(C)[nH]c(C)c1S(=O)(=O)NCCCN1CCOCC1,12%,-5%,?,-2,-4,-3%
COc1ccc(NCC(=O)N/N=C/C=C\c2ccccc2)cc1,16%,34%,2.6µM*,21*,19*,-18%
Cc1cccc(NC(=O)C2CCN(C(=O)N3CCOc4ccccc43)CC2)c1C,?,6%,15µM*,-2,-4,0%
Cc1ccc(C(=O)NNC(=O)c2ccncc2)cc1[N+](=O)[O-],14%,3%,7%,.,.,1%
Cc1[nH]nc2c1C(c1ccc(Cl)cc1)C(C#N)=C(N)O2 (stereo not drawn),0%,-9%,-37%,19*,-13,1%
CC(C)NC(=O)N(C)C[C@H]1Oc2ccc(NC(=O)Nc3ccccc3)cc2C(=O)N([C@@H](C)CO)C[C@@H]1C,.,10%,.,.,.,2%
CC(=O)Nc1cccc(C(=O)OCC(=O)Nc2ccc(Cl)cn2)c1,49%,-10%,6%,.,.,1%
CCn1cc(C(=O)Nc2ccc3c(c2)OCCO3)c2cc(OC)c(OC)cc2c1=O,.,-3%,?,12*,29,2%
O=C(Oc1ccc(Cl)cc1)c1ccc(COC(=O)c2cnccn2)cc1,.,25%,17%,40*,87*,-16%
O=C(NCc1ccncc1)c1ccc2nc(Cc3ccccc3F)oc2c1,15%,-11%,?,16*,15,-3%
O=C(NC(=S)NC1C2CC3CC(C2)CC1C3)c1ccccc1 (stereo not drawn),32%,14%,10µM*,18*,49*,-5%
Cc1ccc(N2C(=O)[C@@H]3[C@H](C2=O)[C@H]2C=CC=NN2[C@@H]3C(=O)Nc2ccccc2)cc1,?,13%,?,16*,15,0%
Nc1cccc2c1CN(C1CCC(=O)NC1=O)C2=O (stereo not drawn),-1%,.,-5%,.,.,.
CC1CC(C)CN(C(=O)/C=C/c2ccc([N+](=O)[O-])s2)C1 (stereo not drawn),-114%,-17%,9.3µM*,5,50,-5%
C/C(=N\NC(=O)c1ccccc1C)c1cccc([N+](=O)[O-])c1,.,1%,-17%,10,10,-8%
CC(=O)OCCCN1c2ccccc2Nc2nnc(-c3ccccc3)cc21,-2%,3%,361%,36*,68*,2%
COc1ccc(NC(=O)NCCCN2CCc3ccccc3C2)cc1,10%,-5%,19%,-2,10,-2%
Cc1ncoc1C(=O)N1CCc2c([nH]c3ccccc23)C1C(C)(C)C (stereo not drawn),?,-9%,?,2,10,0%
c1ccc2c(c1)CNc1ccccc1O2,17%,-1%,-13%,10,-2,6%
CCOc1ccc(/C=N/Nc2ccc(Cl)nn2)c(O)c1,1.3µM*,55%,?,7,58*,-3%
O=C(c1ccc(=O)[nH]c1)N1CCN(S(=O)(=O)c2ccc3ccccc3c2)CC1,32%,-8%,-4%,.,.,-12%
CCC1=C(OC(=O)N(CC)CC)N2C(=O)OC(=NCC3CC3)[C@]2(C)[C@H]2C1=CC[C@H]1C(=O)N(C)C(=O)[C@H]12,8.3µM*,-4%,10µM*,-3,-7,4%
Cc1ccc(S(=O)(=O)Nc2c(C)[nH]c(=O)[nH]c2=O)cc1C,-1%,-2%,2.6µM*,-7,-8,1%
SMILES,Pf growth 48h,AMA1-RON2 inh,Pf growth 96h,Cycloheximide cs,Shiga toxin inh,SARS PLpro yeast
CCOC(=O)C1CCN(C(=O)Cn2nc(CC)n3cccc3c2=O)CC1,4%,-7%,?,-5,-2,2%
COc1ccc(N(C(=O)c2ccco2)C(C(=O)NC2CCCCC2)c2cccs2)cc1OC (stereo not drawn),?,-4%,85%,-2,-6,-3%
Cc1ccc2nc(N/C(=N/S(=O)(=O)c3cccs3)c3ccccc3Cl)sc2c1,4%,14%,6%,16,-1,2%
COc1ccc(CCC(=O)Nc2ccc(S(=O)(=O)Nc3nccc(C)n3)cc2)cc1,-10%,5%,-20%,-5,4,2%
COc1ccc(C(=O)Nc2ccc(CN3CCS(=O)(=O)CC3)cc2)cc1,-9%,1%,-11%,3,9,0%
Cc1ccc(C(CNS(=O)(=O)c2cc(F)ccc2F)N2CCN(C)CC2)cc1 (stereo not drawn),?,-4%,-2%,.,.,-4%
CC(=O)Nc1ccc(N2C(=O)c3ccc(S(=O)(=O)c4ccc(C(=O)O)cc4)cc3C2=O)cc1,12µM*,-18%,0%,-3,-14,-4%
CC(C)OC(=O)c1cc2c(ccn2-c2ccc(F)cc2)n1CC(=O)N1CCN(C(=O)c2ccco2)CC1,1.7µM*,-11%,?,-3,12,-2%
CCCn1c(SCC(=O)NC2CCCC2)nc2c1c(=O)n(C)c(=O)n2C,-17%,-2%,1%,9,23,-1%
Cc1cc(CN(C)C(=O)CC2C(=O)NCCN2CC(c2ccccc2)c2ccccc2)on1 (stereo not drawn),-10%,-7%,22%,-1,7,-1%
c1ccc(N2CCN(c3nc4ccccc4n4cnnc34)CC2)cc1,.,-5%,4.1µM*,-10,-17,3%
O=C(CCc1nnc(Cc2cccc(C(F)(F)F)c2)o1)NCCc1ccccc1F,60%,7%,13%,29*,126*,?
Cc1ccccc1C(=O)NC(C(=O)Nc1nc2c(s1)CCCC2)C(C)C (stereo not drawn),?,10%,4.7µM*,17*,31*,?
COc1cc2c(cc1OC)C(Cc1ccc(O)cc1)NCC2 (stereo not drawn),2%,19%,-22%,-5,-19,11%
Cc1cc(=O)oc(C)c1C(=O)N1CCc2c([nH]c3ccccc23)C1C(C)C (stereo not drawn),.,-2%,12µM*,-4,-9,-4%
O=S(=O)(Nc1ccc(N2CCOCC2)cc1)c1cccs1,0%,-18%,40%,10,12,?
CN(C)CCN(C)Cc1ccccc1Sc1cccc2ccccc12,?,-29%,13µM*,-10,-26,-35%
CCn1c(C)nc2cc(C(=O)NNS(=O)(=O)c3ccccc3F)ccc21,7%,-1%,21%,-5,-13,1%
Cc1ccc(S(=O)(=O)N2CCC(C(=O)Nc3nnc(C)s3)CC2)cc1,7%,-1%,13%,-3,-25,0%
FC(F)(F)c1cnc(COc2ccc(Cl)cc2Cl)c(Cl)c1,-7%,9%,17%,17*,66*,-5%
C=CCn1c(SCc2c(C)noc2C)nc2sc3c(c2c1=O)CCCCC3,1.9µM*,-10%,.,-3,-7,-12%
Cc1nc(C(=O)N/N=C/c2[nH]ncc2Br)cs1,1.7µM*,73%,1.5µM*,35*,45,-1%

# Screening data: PubChem, National Center for Advancing Translational Sciences (NCATS)
